Screening results as filed in PubChem.
Hits are enriched below; roughly 3.3% of the tested compounds scored in any of these assays.
Tau fibril ThT – inhibitors of human tau fibril formation, thioflavin T binding; P10636; recombinant tau K18 P301L, heparin-induced fibrillization, ThT fluorescence; Potency, µM (series often up to 57.4 µM), for the others: top-dose activity, negative = inhibition, usual class: inhibitors; 270,000 tested, 2.1% active; AID 1460; further: nearly all actives have a fitted effect of over 55% in size
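In this qHTS, human K18 P301L tau is incubated with compound and heparin for 6 hr at 37 C, and Thioflavin T fluorescence then reports fibril load.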
Tau FP inhib – tau fibrillization inhibition (FP); AID 1468; Potency, µM (highest dose often 57.7 µM), for the others: top-dose activity, negative = inhibition, actives largely listed as inhibitors; 280,000 tested, 0.39% active; K18 P301L tau heparin fibrillization, Alexa594 FP, 6 h; further: nearly all actives have a fitted effect of over 55% in size
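Human tau K18 […] P301L fragment, 15 uM unlabeled plus 0.24 uM Alexa 594-labeled tau (final), with compound and 20 uM heparin in 100 mM sodium acetate pH 7; 6 hr at 37 C, then Alexa 594 FP read.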
Tau fluor counter – counter-screen for tau fibril formation inhibitors. AID 1463. Potency, µM (highest dose often 57.7 µM), for the others: top-dose activity change, negative = decrease. 280,000 tested, 0.93% active. tau K18 P301L (four-repeat tau fragment) Alexa594 fluorescence, heparin fibrillization; further: nearly all actives have a fitted effect of over 55% in size
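Human K18 P301L tau (15 uM unlabeled plus 0.24 uM Alexa 594-labeled, final) in 100 mM sodium acetate pH 7 was mixed with compound and 20 uM heparin and incubated 6 hr at 37 C.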
KinaseGlo FLuc – Kinase-Glo luciferase inhibition (counter-screen) | Kinase-Glo luciferase, ATP luminescence, 8 min | 200,000 tested, 0.28% active | Potency, µM (titrated, usually from 38.3 µM), for the others: at the highest dose activity change, negative = inhibition, usual class: inhibitors | Q27757; further: nearly all actives have a fitted effect of over 60% in size
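Compound is pinned into ATP-containing buffer (10 uM ATP, imidazole pH 7.2, 7 mM MgCl2). Kinase-Glo luciferase reagent is then added. Light output is recorded following an 8-min room-temperature incubation.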
NPSR antagonist – neuropeptide S receptor (human) antagonism, cAMP; AID 1461; Potency, µM (series often up to 38.3 µM), for inactives: top-dose activity change, negative = inhibition, usual class: inhibitors; 220,000 tested, 1% active; CHO-NPSR cells, cAMP TR-FRET, antagonist mode; Q6W5P4; further: nearly all actives have a fitted effect of over 50% in size
Target sequence (Q6W5P4 whole entry, looked up): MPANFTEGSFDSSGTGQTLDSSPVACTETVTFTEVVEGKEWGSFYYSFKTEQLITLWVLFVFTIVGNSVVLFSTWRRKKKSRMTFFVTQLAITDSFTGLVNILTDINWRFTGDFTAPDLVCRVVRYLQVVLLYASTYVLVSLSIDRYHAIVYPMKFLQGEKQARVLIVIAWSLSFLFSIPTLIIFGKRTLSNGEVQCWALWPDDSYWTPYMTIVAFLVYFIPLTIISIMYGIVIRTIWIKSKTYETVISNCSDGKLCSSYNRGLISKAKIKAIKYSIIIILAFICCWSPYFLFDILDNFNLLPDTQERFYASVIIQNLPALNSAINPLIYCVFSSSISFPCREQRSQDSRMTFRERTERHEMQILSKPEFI
The depositor's hits bear a star; u = inconclusive; x = no result given; ! = not confirmed by another sample; [ ] = remark or other dose. The call rests on the fitted dose curve; in most records, active means well fitted curve in the direction sought with a large enough effect; inconclusive means small, poorly fitted or top-dose-only effect, or another doubt; inactive means no such curve, though single readings can be large; an effect the other way counts as inactive or inconclusive. On the % scale 0 is the no-effect control and ±100 the full control effect; potency means the concentration at half of the fitted maximal effect.

SMILES | Tau fibril ThT | Tau FP inhib | Tau fluor counter | KinaseGlo FLuc | NPSR antagonist
CCc1ccccc1NC(=O)Nc1ccc(F)cc1 | -7% | 1% | -9% | x | 12%
COc1cc2c(cc1OC)[C@H](C)N(CC1C(=O)O[C@@H]3C[C@@]4(C)CCC[C@H](C)[C@@]45OC5[C@H]13)CC2 (stereo partly drawn) | u | 7% | -10% | 2% | x
CCc1ccc(-c2nc3c(c(SCc4ccccc4)n2)Cc2c(CO)cnc(C)c2O3)cc1 | 6% | 6% | 2% | x | x
Cn1cc(/C=C2\SC(=O)NC2=S)c2ccccc21 | 2µM* | u | u | -5% | -39%
CSc1cccc(NC(=O)CN(C)S(=O)(=O)c2ccc3c(c2)CCCN3C(C)=O)c1 | -1% | -3% | -11% | x | x
O=C1Nc2ccc(F)cc2C12Nc1ccccc1-c1nnc(SCc3ccccc3)nc1O2 (stereo not drawn) | u | u | u | -4% | -9%[46.1 µM]
Cc1ccc(-n2ncc(C(=O)N3CCC(c4ccccc4)C3)c2C2CCN(C(=O)OC(C)(C)C)CC2)cc1 (stereo not drawn) | -11% | 2% | -7% | x | x
CCCn1cc(S(=O)(=O)c2cccc(Cl)c2)c(=O)c2cc(F)c(N3CCN(CC)CC3)cc21 | 6% | 3% | 5% | x | x
CC1=C/C(=N\OS(=O)(=O)c2ccccc2)C(C)=CC1=O | 14µM* | u | u | -3% | 2.5µM*
COc1ccc(-c2oc3ncn4nc(-c5ccccc5OC)nc4c3c2-c2ccc(OC)cc2)cc1 | -10% | 3% | -12% | x | x
CN=c1scc(-c2ccco2)n1/N=C/c1ccc(O)c(O)c1 | 7.1µM* | u | 16µM*[quencher] | -8% | -6%
N#CC(Cc1ccc(O)c(O)c1)C(=O)N1CCc2ccccc21 (stereo not drawn) | -8% | 2% | -11% | -3% | -13%[46.1 µM]
CCNC(=O)c1c(N)sc2c1CCCCC2 | 32µM* | u | -19% | -11% | -17%[46.1 µM]
c1ccc(-c2nc3cc4ccccc4cc3[nH]2)nc1 | u | -2% | -18% | 11µM* | -7%[46.1 µM]
Cc1ccc(Cn2cc(/C=N/Nc3ccc([N+](=O)[O-])cn3)c3ccccc32)cc1 | 10µM* | 12% | 11µM*[quencher] | -1% | -15%
CCc1ccc(NC(=O)c2ccc(F)c(S(=O)(=O)NCc3ccc(Cl)c(Cl)c3)c2)cc1 | 14% | u | -21% | x | x
CC(CN(C)C)NC(=O)c1ccc(-n2c(=O)c(=O)[nH]c3ccccc32)cc1 (stereo not drawn) | x | x | x | -3% | x
CCN(c1ccccc1)S(=O)(=O)c1ccc2[nH]cc(C(=O)NC3CCCCC3)c(=O)c2c1 | u | 3.5µM* | u | x | x
CCC(=C(c1ccc(OC)cc1)c1ccc(OC)cc1)c1cn(CC(O)CN(CCO)CCO)c2ccccc12 (stereo not drawn) | u | 1% | 13µM*[quencher] | 0% | u
COc1ccc(N=Cc2cc(Cc3ccccc3Cl)cc([N+](=O)[O-])c2O)cc1OC | 10µM* | u | -29% | -1% | -25%
CCN(CC)C(=O)CSc1nc2ccccc2c(=O)n1-c1cccc(OC)c1 | -14% | 0% | -8% | -5% | -14%[46.1 µM]
CCOc1cc(/C=C/c2cc(C(F)(F)F)[nH]c(=O)n2)ccc1O | 14µM* | -8% | -15% | 1% | 41%
COc1cc(NC(=O)COCc2cc(-c3ccc4c(c3)OCO4)on2)c(OC)cc1Cl | -18% | 7% | -18% | x | x
CCOc1ccc(NC(=O)CSc2oc(-c3cccs3)nc2S(=O)(=O)c2ccc(C)cc2)cc1 | -13% | u | u | x | x
CCCn1c(-c2ccc(F)cc2)nc2c(NC(C)CN(C)C)nc(C)nc21 (stereo not drawn) | 2% | -7% | -5% | -2% | x
CCOC(=O)C1=C(C)N(c2ccc(C)cc2)C(=O)/C1=C\c1ccc(O)c(OC)c1 | 25µM* | u | u | x | -57%
COc1ccc(/C=C/c2cc(C(F)(F)F)[nH]c(=O)n2)cc1OC | 11% | -4%[2.34 µM] | 14% | -2% | 4%
COc1ccc(NC(=O)c2sc3nc(C)c(C(=O)Nc4ccc(C)cc4C)c(-c4ccc(C)o4)c3c2N)cc1 | u | 1% | u | x | x
